Compound activity deposited in PubChem by National Center for Advancing Translational Sciences (NCATS).
Most compounds without a hit are left out; they make up all but 2.4% or so of the library.
ELG1 DNA repair = blocks ELG1-dependent DNA repair in HEK293T cells; 330,000 tested, 2.3% active; Potency, µM (doses to about 46.1 µM), inactives show at the highest dose activity change, negative = inhibition, hits mostly inhibitors; AID 504467; HEK293T ELG1-luciferase reporter, luminescence, 16 h; DNA damage induced by 5-fluorouridine; also: % is scaled to controls: 0 for no effect and ±100 for the full control effect; nearly all actives have a fitted effect of over 55% in size
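Overnight (16 hr) co-exposure of 2,000 cells/well to 5-fluorouridine and compound at 37 °C preceded detection. Luciferase was quantified via ONE-Glo luminescence; loss of signal denotes inhibition.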
Rango complex inh = inhibitors of Rango-importin beta complex formation | Potency, µM (doses to about 92.2 µM), without a hit: at the highest dose inhibition of complex formation | 340,000 tested, 0.031% active | AID 540263 | Rango CFP/YFP FRET sensor + importin beta, 45 min; calls by dose curve;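 also: 0% = DMSO wells and 100% = buffer wells lacking importin beta; nearly all actives have a fitted effect of over 15% in size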
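Inhibition scored from the CFP 486 nm/YFP 530 nm FRET ratio 45 min after adding 0.125 microM importin beta to 50 nM Rango biosensor preincubated 5 min with compound (room temperature, PBS with DTT, Tween-20, BSA). No-importin wells as positive control.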
PKM2 act = PKM2 (human) enzyme activation; P14618; purified PKM2, Kinase-Glo ATP luminescence, activation; response scale: 0% is enzyme alone, no compound; Potency, µM (doses to about 57.5 µM), for the others: top-dose activation, hits mostly activators; 260,000 tested, 0.34% active; AID 1631; also: % is scaled to controls: 0 for no effect and ±100 for the full control effect; nearly all actives have a fitted effect of over 55% in size
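Kinase-Glo luminescence reports ATP generated from ADP (0.1 mM) and PEP (0.5 mM) by purified hPK-M2 after 1 h at room temperature, pH 7.2 imidazole buffer; intermediate enzyme activity allows detecting inhibitors and activators.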
Tb PFK inh = inhibitors of T. brucei phosphofructokinase; O15648; T. brucei PFK, ADP-Glo luminescence; Potency, µM (doses to about 57.5 µM), for inactives: at the highest dose activity, negative = inhibition, hits mostly inhibitors; 330,000 tested, 0.17% active;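 also: 0% = uninhibited 1x PFK enzyme wells and -100% = no-enzyme wells; nearly all actives have a fitted effect of over 60% in size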
Target sequence (O15648 whole entry, looked up): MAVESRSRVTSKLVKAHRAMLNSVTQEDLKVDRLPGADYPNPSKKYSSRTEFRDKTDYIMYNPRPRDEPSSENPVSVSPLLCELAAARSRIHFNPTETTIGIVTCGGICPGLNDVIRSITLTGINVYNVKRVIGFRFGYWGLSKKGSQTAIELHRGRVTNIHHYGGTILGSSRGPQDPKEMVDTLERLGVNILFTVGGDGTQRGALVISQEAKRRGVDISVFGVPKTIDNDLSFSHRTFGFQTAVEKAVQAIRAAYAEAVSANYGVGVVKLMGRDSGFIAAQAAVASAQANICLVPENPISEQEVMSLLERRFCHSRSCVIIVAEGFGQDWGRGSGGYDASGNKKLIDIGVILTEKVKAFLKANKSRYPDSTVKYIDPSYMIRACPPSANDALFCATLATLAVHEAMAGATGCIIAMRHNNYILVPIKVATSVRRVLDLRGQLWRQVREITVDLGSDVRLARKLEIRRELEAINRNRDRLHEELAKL
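Luminescent ADP detection (ADP-Glo, two-step: ATP depletion then ADP-to-ATP conversion for luciferase) reported PFK activity after 45 min room-temperature reaction of 1.25 nM enzyme with 0.5 mM F6P and 0.1 mM ATP at pH 8.0.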
Rango release inh = inhibitors of RanGTP-induced Rango-importin beta complex dissociation. Potency, µM (top dose mostly 46.1 µM), without a hit: at the top dose activity change, negative = inhibition. 340,000 tested, 0.071% active. Biochemical FRET Rango-importin beta, RanGTP-induced dissociation; calls by dose curve; also: % of control where 0% means no effect; nearly all actives have a fitted effect of over 45% in size
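Recombinant Rango FRET biosensor (EYFP–snurportin 1 IBB–cerulean CFP10) at 0.1 uM premixed with 0.25 uM importin beta in PBS, 1 mM DTT, 0.02% Tween-20, 0.1% BSA. Compound added 5 min; RanGTP-RCC1 (0.6 uM Ran, 2 mM GTP, 0.2 uM RCC1) then triggers release, read at 45 min.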
PGK inhibitor = blocks T. brucei phosphoglycerate kinase; P07378; PGK/GAPDH coupled, Kinase-Glo luminescence, 60 min; Potency, µM (doses to about 57.5 µM), without a hit: at the top dose activity change, negative = inhibition, usual class: inhibitors; 380,000 tested, 0.043% active; AID 602233; also: % is scaled to controls: 0 for no effect and ±100 for the full control effect; nearly all actives have a fitted effect of over 60% in size
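Luminescent ATP detection (Kinase-Glo Plus) follows a 60-minute room-temperature incubation, with wells lacking PGK as controls. Buffer: 100 mM TEA (pH 7.6), 5 mM MgCl2, 0.01% Tween-20. Coupling enzyme GAPDH (100 nM final) supplies unstable 1,3-BPG in-well.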
Numbers without * were called inactive. Unless noted, calls follow the shape of the dose curve; as a rule, active = well fitted curve in the direction sought with a large enough effect; inconclusive = small, poorly fitted or top-dose-only effect, or another doubt; inactive = no such curve, though single readings can be large; an effect the other way counts as inactive or inconclusive. Potency is read from the fitted curve at half-maximal effect.

Results for Cc1ccc(S(=O)(=O)c2nnn3c2nc(Nc2ccc(C(C)C)cc2)c2sccc23)cc1C ?
PGK inhibitor: -2%

Results for CN(C)c1cc[n+](CC(=O)c2ccc(-c3ccccc3)cc2)cc1 ?
ELG1 DNA repair: 2.6µM*; Rango complex inh: 4%; PKM2 act: 3%; Tb PFK inh: 1%; Rango release inh: 13%; PGK inhibitor: inactive

Results for COc1ccc(-c2oc3c(OC)c(OC)c(OC)c(O)c3c(=O)c2OC)cc1OC ?
ELG1 DNA repair: 12µM*; Rango complex inh: inconclusive; PKM2 act: -1%; Tb PFK inh: -2%; Rango release inh: inconclusive; PGK inhibitor: 7%

What do the screens show for `CCc1cc(=O)[nH]c(SCc2nc(-c3cccc(Cl)c3)no2)n1`?
PGK inhibitor: -9%

Results for O=C(Nc1nc(-c2ccccc2)cs1)C1CCCN(S(=O)(=O)c2cccc([N+](=O)[O-])c2)C1 (stereo not drawn) ?
ELG1 DNA repair: 16µM*; Rango complex inh: 0%; PKM2 act: -2%; Tb PFK inh: -3%; Rango release inh: -17%; PGK inhibitor: -3%

Results for COC(=O)c1ccc(CNC(=O)CNC(=O)c2sc3ccccc3c2Cl)cc1 ?
ELG1 DNA repair: -3%; Rango complex inh: 2%; Tb PFK inh: -3%; Rango release inh: 0%; PGK inhibitor: 0%

How did CC1CCN(C(=O)c2ccc(NC(=O)c3nsc4ccccc34)cc2)CC1 do in these assays?
PGK inhibitor: -8%

How did COc1ccccc1CNC(=O)COc1ccc(S(=O)(=O)N2CCOCC2)cc1C do in these assays?
ELG1 DNA repair: -1%; Rango complex inh: 3%; Tb PFK inh: 2%; Rango release inh: 12%; PGK inhibitor: -7%

What do the screens show for `Cc1nc2ncnn2c(N2CCC(C(=O)NC3CCCC3)CC2)c1Cc1ccccc1`?
ELG1 DNA repair: -4%; Rango complex inh: 0%; PKM2 act: -7%; Tb PFK inh: 0%; Rango release inh: -5%; PGK inhibitor: -3%

What do the screens show for `O=C(CCn1ccc2cc(S(=O)(=O)N3CCCC3)ccc21)NCc1cccc(Br)c1`?
PGK inhibitor: -24%

What do the screens show for `O=C(NC1CCCCC1)c1cc(S(=O)(=O)N2CCOCC2)ccc1Cl`?
ELG1 DNA repair: -5%; Rango complex inh: 2%; PKM2 act: -8%; Tb PFK inh: -14%; Rango release inh: 0%; PGK inhibitor: 5%

What do the screens show for `Cc1ccc(CN2CC(C(=O)N3CCN(S(=O)(=O)c4cc(C)ccc4C)CC3)CC2=O)cc1` (stereo not drawn)?
ELG1 DNA repair: -3%; Rango complex inh: 5%; Tb PFK inh: -5%; Rango release inh: 7%; PGK inhibitor: 5%

How did COCCCNC(=O)/C(C#N)=C/c1c(N2CCN(c3cccc(Cl)c3)CC2)nc2c(C)cccn2c1=O do in these assays?
ELG1 DNA repair: 23µM*; Rango complex inh: inconclusive; Tb PFK inh: -3%; Rango release inh: inconclusive; PGK inhibitor: inactive

What do the screens show for `COc1ccccc1C(=O)Nc1ccccc1N1CCN(C(=O)c2ccc(Cl)cc2)CC1`?
ELG1 DNA repair: 15µM*; Rango complex inh: -1%; PKM2 act: 0%; Tb PFK inh: -7%; Rango release inh: -8%; PGK inhibitor: -6%

Results for CN(C)S(=O)(=O)c1cccc(-c2nn(-c3ccccc3)cc2/C=C2\SC(=S)NC2=O)c1 ?
ELG1 DNA repair: 23µM*; Rango complex inh: 0%; PKM2 act: 0%; Tb PFK inh: 1%; Rango release inh: -4%; PGK inhibitor: inconclusive

Results for O=C1CCCN1CCCNC(=S)Nc1ccccc1 ?
ELG1 DNA repair: 21%; Rango complex inh: 4%; PKM2 act: -12%; Tb PFK inh: 0%; Rango release inh: 9%; PGK inhibitor: -9%

What do the screens show for `COc1cccc(NC(=O)Cn2cc(S(=O)(=O)Cc3ccccc3F)c3ccccc32)c1`?
PGK inhibitor: 9%

How did CCNc1ccc(C(=O)OCC)cc1NC(=O)c1cccc(S(=O)(=O)N(C)c2ccccc2)c1 do in these assays?
ELG1 DNA repair: 7.3µM*; Rango complex inh: -9%; PKM2 act: -8%; Tb PFK inh: -1%; Rango release inh: 0%; PGK inhibitor: -5%

How did c1ccc(NC2=NCCN2CC2CCCCCC2)cc1 do in these assays?
ELG1 DNA repair: 11%; Rango complex inh: 2%; Tb PFK inh: -5%; Rango release inh: 11%; PGK inhibitor: inactive

Results for O=C(CN1CCN(S(=O)(=O)c2ccc(F)cc2)CC1)Nc1ccccc1C(=O)NC1CC1 ?
ELG1 DNA repair: -7%; Rango complex inh: -1%; Tb PFK inh: -1%; Rango release inh: 8%; PGK inhibitor: -8%

What do the screens show for `COc1cc2oc(=O)cc(-c3ccc(-c4ccc(O)cc4)cc3)c2c(OC)c1OC`?
ELG1 DNA repair: inconclusive; Rango complex inh: 0%; Tb PFK inh: 2%; Rango release inh: 18%; PGK inhibitor: -3%

What do the screens show for `Cc1ccccc1C(=O)N1CCN(c2ccc(NC(=O)c3cccc(OC(C)C)c3)cc2)CC1`?
ELG1 DNA repair: 16µM*; Rango complex inh: 0%; PKM2 act: -1%; Tb PFK inh: 1%; Rango release inh: 0%; PGK inhibitor: -4%

Results for CCNc1nn2ccccc2c1/C=C(\C#N)C(=O)OCC ?
ELG1 DNA repair: -9%; Rango complex inh: inconclusive; PKM2 act: 0%; Tb PFK inh: 0%; Rango release inh: 10µM*; PGK inhibitor: -5%

Results for O=C(c1ccccc1C(F)(F)F)N1CCN(S(=O)(=O)c2ccccc2)CC1 ?
ELG1 DNA repair: 21µM*; Rango complex inh: -2%; PKM2 act: -3%; Tb PFK inh: 1%; Rango release inh: -4%; PGK inhibitor: inactive

What do the screens show for `COc1ccc(OC)c(NC(=O)C2=C(C)C(=O)OC23CCCCCC3)c1`?
PGK inhibitor: -4%

What do the screens show for `COc1ccccc1Cn1nnc2c(=O)[nH]c(C3CCN(C(=O)c4ccc(C)cc4)CC3)nc21`?
ELG1 DNA repair: 23µM*; Rango complex inh: -1%; PKM2 act: 1%; Tb PFK inh: 5%; Rango release inh: -4%; PGK inhibitor: -8%
